Data: PubChem BioAssay (NCATS)
Several values for one entry are separate records, joined by “and”; a condition that tells them apart may be missing. Equal entries are not always repeated. Activity calls are given as the source filed them. Calls follow the shape of the dose curve; as a rule, active = well fitted activation curve with a large enough effect; inconclusive = small, poorly fitted or top-dose-only effect; inactive = flat fitted curve, though single readings scatter.

Target: Peroxisome proliferator-activated receptor alpha (Homo sapiens) (UniProt Q07869)
Experiment: qHTS assay for small molecule agonists of the peroxisome proliferator-activated receptor alpha (PPARalpha) signaling pathway (AID 651778); also: % of control where 0% means no effect
Conditions: PathHunter PPARalpha complementation, chemiluminescence, 6 h; max response: active compounds read high
Excerpt: National Center for Advancing Translational Sciences [NCATS]
NIH Chemical Genomics Center [NCGC]
U.S. Environmental Protection Agency [EPA]
National Institutes of Environmental Health Sciences [NIEHS]
National Toxicology Program [NTP]
The Peroxisome proliferator-activated receptors (PPARs) are lipid-activated transcription factors of the nuclear receptor superfamily with three distinct subtypes (alpha, garmma and beta/delta). All these subtypes heterodimerize with retinoid X receptor and have different physiological functions. PPARalpha is highly expressed in tissues with high rates of mitochondrial fatty acid oxidation, such as liver, heart, muscle, kidney and cells of the arterial wall. PPARalpha is a major regulator of lipid metabolism and energy homeostasis.
A cell based assay was used to identify activators of PPARalpha. The assay detects binding of a ligand to PPARalpha leading to its activation, translocation and complementation thus forming a functional enzyme capable of hydrolyzing the substrate molecule and generating chemiluminescent signal.
2,000 cells in 6 uL/well were dispensed into white wall/solid bottom 1536-well plates using a Multidrop Combi (Thermo Scientific) dispenser. After incubation 37 C and 5% CO2 overnight, 23 nL compound or DMSO only were transferred by a pin tool. The plates were incubated for 6 hr at 37 C and 5% CO2. 3 ul PathHunter detection reagent (Discoverx) was then added to each well and following 60 min incubation at room temperature, chemiluminescence was quantified on a ViewLux CCD-based plate reader.

Sequence of Peroxisome proliferator-activated receptor alpha (Homo sapiens) (Q07869 whole entry, looked up): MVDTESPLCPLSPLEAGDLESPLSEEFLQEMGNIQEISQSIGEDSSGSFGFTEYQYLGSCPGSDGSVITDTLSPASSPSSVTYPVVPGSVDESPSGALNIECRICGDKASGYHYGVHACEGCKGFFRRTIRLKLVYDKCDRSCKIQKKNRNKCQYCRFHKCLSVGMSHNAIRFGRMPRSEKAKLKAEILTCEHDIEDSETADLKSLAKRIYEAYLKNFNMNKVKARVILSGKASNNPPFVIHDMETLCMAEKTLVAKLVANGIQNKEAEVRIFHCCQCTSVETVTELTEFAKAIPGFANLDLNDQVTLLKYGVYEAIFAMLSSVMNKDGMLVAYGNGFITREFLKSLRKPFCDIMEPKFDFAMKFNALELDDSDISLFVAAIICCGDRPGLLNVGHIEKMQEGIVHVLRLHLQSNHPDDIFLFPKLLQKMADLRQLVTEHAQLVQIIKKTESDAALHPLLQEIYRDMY

**Q.** `CCCCCCCCCCCCCCN(C)C` was tested. Which max response did it give?
**A.** The max response was -1.88% (inactive).

**Q.** Which max response does the source give for `CCO[Si](CCC#N)(OCC)OCC` here?
**A.** The max response was -0.819% (inactive).

**Q.** For `COC(=O)c1ccccc1S(=O)(=O)NC(=O)Nc1nc(OC(F)F)cc(OC(F)F)n1`, which max response is on record?
**A.** The max response was -0.141% (inactive).

**Q.** For `N#CSCSc1nc2ccccc2s1`, which max response is on record?
**A.** The max response was -9.14% (inactive).

**Q.** For `CCCCCCCCCC(=O)OC`, which max response is on record?
**A.** Its max response is 1.96% (inactive).

**Q.** With `CCCCC(CC)COC(=O)c1ccc(C(=O)OCC(CC)CCCC)cc1` (stereo not given) as the compound, how does the max response read?
**A.** Its max response is -1.72% (inactive).

**Q.** How did the max response turn out when `CCCOC(=O)NCCCN(C)C` was run?
**A.** Its max response is -0.73% (inactive).

**Q.** `CCc1cccc(C)c1N(C(=O)CS(=O)(=O)O)[C@@H](C)COC` was tested. Which max response did it give?
**A.** Its max response is -2.29% (inactive).

**Q.** `COC(=O)c1ccccc1C(=O)O` was tested. Which max response did it give?
**A.** Its max response is -0.96% (inactive).

**Q.** `CNc1nc(=O)n(C2CCCCC2)c(=O)n1C` was tested. Which max response did it give?
**A.** The max response was -0.955% (inactive).

**Q.** `Oc1ccc2ccccc2c1N=Nc1ccccc1` was tested. Which max response did it give?
**A.** The max response was 0.672% (inactive).

**Q.** For `CCCCNS(=O)(=O)c1ccccc1`, which max response is on record?
**A.** The max response was 0.574% (inactive).

**Q.** Which max response does the source give for `CC(COCC(C)OC(=O)c1ccccc1)OC(=O)c1ccccc1` (stereo not given) here?
**A.** The max response was 0.577% (inactive).

**Q.** With `O=C(O)c1cc2ccccc2cc1O` as the compound, how does the max response read?
**A.** The max response was 7.01% (inactive).

**Q.** With `OC1CCCCCCCCCCC1` as the compound, how does the max response read?
**A.** The max response was -2.43% (inactive).

**Q.** How did the max response turn out when `C1CCC2(CCCCO2)OC1` was run?
**A.** Its max response is 0.092% (inactive).

**Q.** For `CC(Cl)(Cl)C(=O)OCCOc1cc(Cl)c(Cl)cc1Cl`, which max response is on record?
**A.** The max response was 6.22% (inactive).

**Q.** How did the max response turn out when `Cc1ccc(C(C)(C)C)c(O)c1` was run?
**A.** The max response was -0.656% (inactive).

**Q.** With `Cc1ccc(N)c(S(=O)(=O)O)c1` as the compound, how does the max response read?
**A.** The max response was -5.19% (inactive).

**Q.** For `O=C1CCCC/C=C/CCCCCCCCCO1`, which max response is on record?
**A.** The max response was 11.1% (inactive).

**Q.** Which max response does the source give for `Cn1c(=O)[nH]c(=O)n(C2CCCCC2)c1=O` here?
**A.** The max response was -0.628% (inactive).

**Q.** With `CCCCCCCCCCCCCCCCCC#N` as the compound, how does the max response read?
**A.** The max response was 3.6% (inactive).

**Q.** How did the max response turn out when `Clc1nc(Cl)c(Cl)c(Cl)c1Cl` was run?
**A.** The max response was -3.38% (inactive).

**Q.** How did the max response turn out when `O=C(Cl)c1cccc(C(=O)Cl)c1` was run?
**A.** Its max response is -0.213% (inactive).

**Q.** `CCCCCCCCCCCCCCCCCCN` was tested. Which max response did it give?
**A.** The max response was 0.121% (inactive).

**Q.** With `CCSC(=O)N(CC(C)C)CC(C)C` as the compound, how does the max response read?
**A.** Its max response is -0.436% (inactive).

**Q.** With `CCOCCOCCOC(C)=O` as the compound, how does the max response read?
**A.** Its max response is 0.0175% (inactive).

**Q.** `CCCCCCOCCOCCO` was tested. Which max response did it give?
**A.** The max response was 0.465% (inactive).

**Q.** How did the max response turn out when `CC(C)(C)[C@H](O)[C@H](Cc1ccc(Cl)cc1)n1cncn1` was run?
**A.** The max response was -0.299% (inactive) and 2.68% (inactive).

**Q.** `CCCCCCCCCc1ccccc1` was tested. Which max response did it give?
**A.** Its max response is -0.702% (inactive).

**Q.** `CC1=CC(=O)CC(C)(C)C1` was tested. Which max response did it give?
**A.** The max response was 0.525% (inactive).

**Q.** Which max response does the source give for `CC/C(=C(\c1ccc(O)cc1)c1ccc(OCCN(C)C)cc1)c1ccccc1` here?
**A.** Its max response is -2.87% (inactive).

**Q.** Which max response does the source give for `CCCCCCCCCCCCCCCCCC(N)=O` here?
**A.** Its max response is -0.969% (inactive).

**Q.** Which max response does the source give for `C=C(C)C(=O)OCCOC(=O)C(=C)C` here?
**A.** Its max response is -3.02% (inactive).

**Q.** For `CCOC(=O)CC(O)(CC(=O)OCC)C(=O)OCC`, which max response is on record?
**A.** Its max response is 0.853% (inactive).

**Q.** `C=CC(=O)OCCOCC(CC)(COCCOC(=O)C=C)COCCOC(=O)C=C` was tested. Which max response did it give?
**A.** The max response was -0.796% (inactive).

**Q.** For `O=S(=O)(O)c1ccc(N=Nc2c(O)ccc3cc(S(=O)(=O)O)ccc23)cc1`, which max response is on record?
**A.** Its max response is -7.14% (inactive).

**Q.** `NNS(=O)(=O)c1ccc(Oc2ccc(S(=O)(=O)NN)cc2)cc1` was tested. Which max response did it give?
**A.** Its max response is -6% (inactive).

**Q.** With `c1ccc(OCCOc2ccccc2)cc1` as the compound, how does the max response read?
**A.** Its max response is 0.31% (inactive).

**Q.** Which max response does the source give for `Cc1ccc(C(=O)c2ccccc2)cc1` here?
**A.** Its max response is -3.56% (inactive).
